# Screens: PubChem, several laboratories
# Only some compounds are listed: those with a hit (about 4.5% of all), similar ones and a draw of the others.
# tim10-1 inh: inhibits growth of tim10-1 mutant yeast. 330,000 compounds, 2.2% hits. inhibition, % at 20 µM. S. cerevisiae tim10-1 ts strain growth, BacTiter-Glo, 24 h;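 active = inhibition of at least 40%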;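 also: mutant grown at 25 °C; 0% = DMSO wells with yeast and 100% = wells holding no yeast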
# tim23-1 inh: growth inhibitors of tim23-1 mutant yeast | inhibition, % at 20 µM | 330,000 compounds, 1.3% hits | S. cerevisiae tim23-1 growth, BacTiter-Glo luminescence, 24 h;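 active = growth inhibition of the mutant yeast at or above 50%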;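 also: temperature-sensitive mutant grown at 25 °C; plate controls were DMSO-treated mutant yeast for no effect and medium wells lacking yeast for full effect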
# PfHsp90 yeast 2: inhibits growth of yeast expressing Plasmodium falciparum Hsp90; 310,000 compounds, 0.32% hits; S. cerevisiae expressing PfHsp90, BacTiter-Glo ATP, 48 h; yeast lacking PDR1 and PDR3 efflux regulators; inhibition, % at 9.4 µM;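 active = every replicate shows inhibition above about 80%, whatever the replicate mean, limit read from the data; inconclusive = mean inhibition reaches the set limit but some replicate falls short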;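 also: 0% = DMSO neutral controls and 100% = 20 µM radicicol positive controls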
# TIM10 inh: growth inhibitors of TIM10 yeast strain | S. cerevisiae TIM10 strain growth, BacTiter-Glo luminescence, 24 h | AID 463195 | inhibition, % at 10 µM | 330,000 compounds, 1.4% hits;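 active = inhibition of 40% or more at the single tested concentration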;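 also: wild-type TIM10 isogenic control strain grown at permissive 25 °C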
# NALP3 yeast inh: NALP3 inhibition in yeast | Yeast reconstituted NLRP3/ASC/caspase-1, beta-gal luminescence, 24 h | inhibition, % at 10 µM | 330,000 compounds, 0.39% hits | AID 2825;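 active = inhibition of 50% or more; inactive = inhibition below 50%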;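 also: plate controls were induced DMSO wells for no effect and uninduced yeast grown without galactose for full effect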
# SKKanGAS inh: SKKanGAS growth inhibition | S. pyogenes SKKanGAS, kanamycin growth, BacTiter-Glo, 6 h | 300,000 compounds, 1.3% hits | inhibition, % at 7.5 µM;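 active = mean replicate score, as percent of positive control median, at least 50; inconclusive = mean below 50 but one replicate at or above 50; inactive = mean and every replicate below 50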;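 also: strain carries kanamycin resistance gene driven by streptokinase promoter and grows in 40 µg/ml kanamycin; loss of luminescence reflects streptokinase promoter inhibition or plain growth inhibition; 0% = median of DMSO wells and 100% = positive control at its reference dose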
# tim10-1 confirm: confirmation of tim10-1 mutant yeast growth inhibitors. S. cerevisiae tim10-1 ts strain growth, BacTiter-Glo, 24 h. inhibition, % at 20 µM. AID 463213. 7,400 compounds, 56% hits. shares compounds with tim10-1 inh;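 active = inhibition of yeast growth at or above a set limit in either of two repeat tests at 20 µM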;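 also: tim10-1 mutant grown at permissive 25 °C to find synthetic lethal compounds; 0% = DMSO yeast wells and 100% = medium wells without yeast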
# tim10 confirm: confirmation of TIM10 yeast growth inhibitors. shares compounds with TIM10 inh. S. cerevisiae tim10 strain growth, BacTiter-Glo luminescence, 24 h. inhibition, % at 10 µM. 4,600 compounds, 63% hits. AID 463215;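 active = inhibition of yeast growth at or above a set limit in either of two replicates at 10 µM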;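 also: this counterscreen used the strain with wild-type TIM10; 0% = yeast with DMSO and 100% = medium wells lacking yeast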
# tim23-1 conf: tim23-1 yeast growth inhibition, confirmed; shares compounds with tim23-1 inh; S. cerevisiae tim23-1 growth, BacTiter-Glo luminescence, 24 h; inhibition, % at 20 µM; 4,400 compounds, 83% hits;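 active = inhibition above about 39% in either of two replicate wells at 20 µM, limit read from the data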;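 also: temperature-sensitive tim23-1 mutant grown at 25 °C; 0% = DMSO wells with yeast and 100% = medium wells without yeast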
# * = called active by the depositor; ? = inconclusive; . = not tested or not shown.
SMILES,tim10-1 inh,tim23-1 inh,PfHsp90 yeast 2,TIM10 inh,NALP3 yeast inh,SKKanGAS inh,tim10-1 confirm,tim10 confirm,tim23-1 conf
O=C(N=Nc1c(O)[nH]c2ccc(Br)cc12)c1cc(-c2cccs2)nc2ccccc12,.,.,-10.8,.,.,27.3,.,.,.
Cc1ccccc1-c1cc(C(=O)Nc2sc(C)c(C)c2C(N)=O)c2ccccc2n1,42.3*,53.7*,-12.9,30.9,23.7,47.0,31.2*,.,41.9*
Cc1ccc(C)c(N2CCN(C(=O)CN3C(=S)NC(C)(C)CC3C)CC2)c1 (centres undefined),32.3,12.4,14.5,12.9,20.9,0.7,.,.,.
Cc1ccc(C)c(OCCC(=O)OCC(=O)c2c(N)n(C)c(=O)n(C)c2=O)c1,5.6,4.2,6.6,-7.1,6.0,-20.3,.,.,.
Cc1cccc(/C(N)=N/OC(=O)Cc2cccc3ccccc23)c1,61.7*,54.2*,-3.3,75.8*,19.9,7.8,68.7*,79.0*,60.2*
COc1cccc(C(=O)O/N=C(\N)c2ccc(C)cc2)c1,56.6*,69.4*,-17.1,71.7*,34.5,9.5,41.2*,82.2*,70.6*
CCc1cccc(CC)c1NC(=O)/C(C#N)=C/c1ccccc1C(F)(F)F,41.4*,54.7*,74.9,56.6*,6.6,11.3,-6.9,13.5,42.0*
CCOC(=O)C1CCN(C2=NC(=O)/C(=C/c3ccc(Cl)cc3)S2)CC1,49.5*,50.1*,-50.3,32.0,33.7,-21.8,31.6*,.,44.1*
C/C(=N\Nc1nc(C)cc(-c2ccccc2)n1)c1ccc(F)cc1,5.3,5.2,-4.8,1.4,33.3,-11.5,.,.,.
N/C(=N\OC(=O)c1ccoc1)c1ccc(Br)cc1,59.4*,80.7*,20.4,70.6*,4.7,-2.0,53.6*,64.0*,84.2*
CCCC(=O)Nc1ccc(NC(=O)c2cc3ccccc3o2)c(OC)c1,-2.6,16.3,5.2,-1.4,26.5,0.9,.,.,.
O=c1oc(/C=C/c2ccc([N+](=O)[O-])s2)nc2ccccc12,60.1*,54.0*,-10.4,34.6,15.1,-0.9,46.3*,.,44.7*
Cc1cccn2c(=O)nc(SCC(=O)NCc3ccccc3)nc12,-2.0,-5.8,-17.2,3.8,15.4,-0.4,.,.,.
Cn1c(SCc2ccc(C#N)cc2)nnc1-c1ccccc1,-14.6,11.3,-22.0,10.3,2.4,-0.2,.,.,.
Cc1cc(OCc2cc(C(=O)N3CCC(Oc4cccnc4)CC3)no2)cc(C)c1Cl,60.8*,51.4*,-2.4,40.5*,7.1,5.6,38.3*,47.5*,55.0*
N#CC(C#N)=c1ccc2c(c1)N1C3=C(CCCC3)CC3CCCCC31N=2 (centres undefined),43.7*,51.1*,.,33.0,30.5,11.8,24.2,.,22.9
Cn1c(/C(C#N)=C/C2CC=CCC2)nc2ccccc21 (centres undefined),42.7*,68.7*,-16.7,33.8,28.1,19.3,39.4*,.,51.0*
O=C(Nc1ccncc1)c1cccc(F)c1,4.4,9.4,-0.2,-6.8,16.7,-0.4,.,.,.
CCOc1c(Br)cc(/C=C2\N=C(C)OC2=O)cc1Br,61.4*,58.7*,3.7,28.2,1.2,1.9,32.5*,.,64.0*
COc1ccccc1C(=O)O/N=C(\N)c1ccc(Cl)cc1,50.1*,64.5*,6.7,35.8,10.6,-4.4,44.6*,.,54.5*
CCNC1=C(Cl)C(=O)c2ccccc2C1=O,2.0,44.7,-4.2,18.7,1.4,10.8,.,.,.
Cc1ccccc1C(=O)O/N=C(\N)c1ccccc1,54.6*,56.6*,-10.6,52.5*,23.3,5.0,58.1*,49.5*,68.2*
Cc1c(Br)cnn1C(C)C(=O)N1CCN(c2ccccc2F)CC1 (centres undefined),17.9,24.2,-21.8,9.0,0.6,.,.,.,.
CNC(C)C#Cc1ccc2c(=O)c3ccccc3oc2c1 (centres undefined),54.4*,57.6*,-4.9,25.9,8.4,6.9,42.4*,.,53.4*
CC/C(=C(\c1ccc(O)cc1)c1ccc(OCCN(C)C)cc1)c1ccccc1,-18.2,-1.7,-13.8,28.7,21.3,4.3,.,.,.
SMILES,tim10-1 inh,tim23-1 inh,PfHsp90 yeast 2,TIM10 inh,NALP3 yeast inh,SKKanGAS inh,tim10-1 confirm,tim10 confirm,tim23-1 conf
CC1(C)S[C@@H]2[C@H](NC(=O)C(C(=O)O)c3ccccc3)C(=O)N2[C@H]1C(=O)O (some centres undefined),5.9,10.5,14.0,6.1,2.7,.,.,.,.
O=C(c1cccc(C(=O)N(c2ccccn2)C2CCCCC2)c1)N(c1ccccn1)C1CCCCC1,39.5,28.2,-22.2,7.1,3.8,-18.1,.,.,.
CN(C(=O)CSc1ncnc2sc3c(c12)CCC3)C1CCS(=O)(=O)C1 (centres undefined),37.6,30.0,70.9,8.9,-1.6,.,.,.,.
COC(=O)c1ccc(Cn2nnc3c(=O)[nH]c(C4CCN(S(=O)(=O)c5cc(C)ccc5C)CC4)nc32)cc1,14.1,7.3,-14.6,6.3,17.2,31.3,.,.,.
O/N=C/c1cc(Br)ccc1OCc1ccccc1F,0.6,0.9,-42.9,3.5,-29.9,26.1,.,.,.
O=C(NCC1CC1)c1ccc2c3n(nc2c1)-c1ccc(Cl)cc1CO3,47.7*,67.4*,-19.5,53.8*,13.7,-8.5,34.7*,57.4*,53.5*
CC1=C(C)/C(=N\OS(=O)(=O)c2ccccc2)C=CC1=O,94.5*,50.5*,105.8*,94.6*,35.8,0.7,92.8*,9.4,94.2*
Cc1ccccc1Oc1nc(-c2ccccn2)nc2ccccc12,48.2*,55.8*,-7.3,42.7*,37.0,103.5*,27.5,35.8*,48.8*
COc1cc(N)c(Cl)cc1C(=O)OCC(=O)Nc1ccc(N2CCOCC2)cc1,3.6,4.1,-3.8,0.3,11.1,.,.,.,.
Cc1nc(-c2ccc(S(=O)(=O)Nc3ccccc3C)cc2)co1,27.9,36.0,-41.6,13.1,-7.5,-9.3,.,.,.
C/C(=N\Nc1nc2c(s1)CCCC2)c1ccc(Cl)cc1,60.7*,58.2*,-4.5,50.0*,14.1,11.8,47.1*,24.2,62.8*
O=C1C(=O)N(CCS(=O)(=O)c2ccccc2)c2ccc(Cl)cc21,22.5,21.5,8.4,15.1,14.1,2.5,.,.,.
CCCC(C(=O)NCCC(C)C)N(Cc1ccccc1Cl)C(=O)c1snc(C(N)=O)c1N (centres undefined),17.3,23.6,-4.4,0.4,5.7,5.1,.,.,.
Cc1cccc2c1N(CCOc1ccccc1Cl)C(=O)C2=O,50.5*,55.9*,26.9,27.3,15.9,13.4,19.2,.,-30.4
CC(C)(C)NC(=S)N/N=C/c1cc(Br)c(O)c(Br)c1,24.9,34.7,-4.5,16.6,5.7,13.0,.,.,.
